Source: PubChem BioAssay (National Center for Advancing Translational Sciences (NCATS))
This is a sample that favours compounds with a hit; in the whole collection about 3.6% have one here.
FUS yeast rescue: FUS proteinopathy suppression in yeast; AID 1347120; S. cerevisiae FUS-expressing, growth rescue, OD600, 24 h; actives 0.24% (n = 390,000); Potency, µM (doses to about 76.6 µM), actives largely listed as activators;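 also: plate controls were DMSO vehicle for no effect and reference control for full effect; nearly all actives have a fitted effect of over 55% in size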
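Read-out: OD at 600 nm after 24hr at 30C, reporting rescue of FUS-induced yeast toxicity. Cells at OD 0.005 in galactose (2%) minimal medium; compounds tested in a dilution series; CP55940 titration from 92uM final as control.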
Abeta yeast res: compounds reversing amyloid beta toxicity in yeast; yeast expressing A-beta42, growth rescue, OD600, 48 h; response scale: 0% DMSO, 100% iron-clioquinol control; Potency, µM (top dose mostly 46.1 µM), most hits filed as activators; actives 0.063% (n = 410,000); also: nearly all actives have a fitted effect of over 55% in size
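Yeast A-beta toxicity model in growth medium with pinned compounds, 48 h at 30 C; growth read as absorbance at 600 nm. Normalized to FeCl3/clioquinol equimolar mix (positive) and DMSO (negative).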
aSyn yeast inh: rescues yeast growth from alpha-synuclein toxicity; Potency, µM (series often up to 46.1 µM), for the others: top-dose growth rescue (activation), actives largely listed as activators; actives 0.14% (n = 370,000); AID 652106; Yeast expressing alpha-synuclein, growth rescue, BacTiter-Glo, 24 h; also: % of control where 0% means no effect; nearly all actives have a fitted effect of over 65% in size
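Rescue of yeast growth: cells expressing toxic alpha-synuclein, induced in galactose at OD600 0.02, incubated with compound 24 h at 30 C. ATP luminescence quantified growth; inhibitors of toxicity appear as activators.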
MmCpn inh: inhibitors of Methanococcus maripaludis chaperonin TRiC (MmCpn). purified Mm-Cpn ATPase, ADP Transcreener TR-FRET. actives 0.031% (n = 330,000). Potency, µM (doses to about 76.9 µM), inactives show at the highest dose activity, negative = inhibition, hits mostly inhibitors; also: % is scaled to controls: 0 for no effect and ±100 for the full control effect; nearly all actives have a fitted effect of over 80% in size
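Purified archaeal chaperonin (25 nM final) was preincubated with compound for 10 min at 37°C, then ATP (10 uM final) was added for 30 min at 37°C in Tris pH 7.4/KCl/MgCl2/DTT buffer. ADP was quantified by HTRF Transcreener TR-FRET.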
ClpP mod: qHTS Assay for Activators of ClpP. actives 1.9% (n = 340,000). AID 651965, 2013. purified B. subtilis ClpP, FRET peptide cleavage, 20 min. Potency, µM (highest dose often 57.5 µM), without a hit: top-dose activity change, negative = active. ATP-dependent Clp protease proteolytic subunit (Bacillus subtilis (strain 168)), P80244; active = well fitted falling curve with a large enough effect; inconclusive = small, poorly fitted or top-dose-only effect; inactive = no such curve, though single readings can be large or run the other way; also: the source files actives as falling curves though it sought activators and does not explain the sign; nearly all actives have a fitted effect of over 65% in size
Target sequence (P80244 whole entry, looked up): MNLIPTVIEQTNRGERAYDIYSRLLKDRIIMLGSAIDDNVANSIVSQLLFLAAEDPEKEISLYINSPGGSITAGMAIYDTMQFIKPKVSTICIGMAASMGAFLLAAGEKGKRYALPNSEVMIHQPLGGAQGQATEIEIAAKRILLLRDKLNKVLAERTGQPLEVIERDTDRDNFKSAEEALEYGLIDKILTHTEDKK
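FRET quenching reversal measured ClpP activation: 10 microg/mL B. subtilis ClpP at pH 8 with the FRET-FV decapeptide, read at 430 nm after 320 nm excitation. The 20-min minus 0-min signal was scaled between DMSO/no-enzyme wells and ADEP (5.8 microM final).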
TDP-43 yeast inh: rescues yeast growth from TDP-43 toxicity; TDP-43 expressing yeast growth rescue, BacTiter-Glo, 24 h; Potency, µM (series often up to 46.1 µM), inactives show top-dose growth rescue (activation), most hits filed as activators; actives 1.8% (n = 410,000); AID 652104; also: % of control where 0% means no effect; nearly all actives have a fitted effect of over 50% in size
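Readout is BacTiter-Glo luminescence of cell growth, so inhibitors register as activators. TDP-43-expressing yeast at OD600=0.02 in galactose medium, after raffinose pregrowth to mid-log, were incubated with compound for 24 hr at 30 deg C.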
* hit, by the source's call; ! = a repeat was not active; [ ] = another dose, or the depositor's remark. Unless noted, calls follow the shape of the dose curve; as a rule, active = well fitted curve in the direction sought with a large enough effect; inconclusive = small, poorly fitted or top-dose-only effect, or another doubt; inactive = no such curve, though single readings can be large; an effect the other way counts as inactive or inconclusive. Potency is read from the fitted curve at half-maximal effect.

`CCOc1ccccc1NC(=O)CC1C(=O)NCCN1C(=O)c1ccc(F)cc1` (stereo not drawn) gave FUS yeast rescue inactive, Abeta yeast res inactive, ClpP mod 0% and TDP-43 yeast inh 8%.
`CCS(=O)(=O)NCCc1cc2cc(C)c(C)cc2[nH]c1=O` gave FUS yeast rescue inactive, Abeta yeast res inactive, aSyn yeast inh -3%, MmCpn inh 1%, ClpP mod -6% and TDP-43 yeast inh -22%.
`CCC1CN(C(=O)N2CCC(C(=O)N3CCN(c4ccccc4)CC3)CC2)c2ccccc2O1` (stereo not drawn) gave FUS yeast rescue inactive, Abeta yeast res inactive, ClpP mod 1% and TDP-43 yeast inh 26%.
`Brc1ccc(CSc2nnc(-c3cnccn3)n2Cc2ccco2)cc1` gave Abeta yeast res inactive, aSyn yeast inh 8%, MmCpn inh -4%, ClpP mod inconclusive and TDP-43 yeast inh 35µM*.
`O=C(c1c[nH]c(C(=O)C(Cl)(Cl)Cl)c1)c1ccc(F)cc1Cl` gave FUS yeast rescue inactive, Abeta yeast res inactive, aSyn yeast inh -2%, MmCpn inh 0% and TDP-43 yeast inh 8.9µM*.
For O=C(Nc1nnc(-c2ccc(Cl)cc2)o1)Nc1ccccc1Cl the results were FUS yeast rescue inactive, Abeta yeast res inactive, aSyn yeast inh 1%, MmCpn inh 2%, ClpP mod 28µM* and TDP-43 yeast inh 23%.
O=C(O)c1ccc(/C=N/Nc2ccc(F)cc2F)cc1 was read as FUS yeast rescue inactive, Abeta yeast res inactive, aSyn yeast inh -25%, MmCpn inh 0%, ClpP mod 0% and TDP-43 yeast inh inconclusive.
`COC(=O)c1c(-c2cccs2)csc1NC(=O)COc1ccccc1` gave FUS yeast rescue inactive, Abeta yeast res inactive, ClpP mod inconclusive and TDP-43 yeast inh -19%.
c1ccc(CNc2ccc3ccccc3n2)nc1 was read as FUS yeast rescue inactive, Abeta yeast res inactive, aSyn yeast inh -18%, MmCpn inh 2%, ClpP mod 28µM* and TDP-43 yeast inh -13%.
Cc1cccc(N2CCN(C(=O)c3cccc(S(=O)(=O)N4CCCCC4)c3)CC2)c1C was read as FUS yeast rescue inactive, Abeta yeast res inactive, aSyn yeast inh 6%, MmCpn inh -6%, ClpP mod 1% and TDP-43 yeast inh 7.1µM*.
Screening CN1CCN(CC(=O)Nc2ccccc2C(F)(F)F)CC1 returned FUS yeast rescue inactive, Abeta yeast res inactive, aSyn yeast inh -4%, MmCpn inh -2%, ClpP mod 2% and TDP-43 yeast inh 5%.
For Cc1ccsc1C1Nc2ccc3ncccc3c2C2=C1C(=O)CC(C)(C)C2 (stereo not drawn) the results were FUS yeast rescue 13µM*, Abeta yeast res inactive, aSyn yeast inh 2%, MmCpn inh 0%, ClpP mod -23% and TDP-43 yeast inh -23%.
Cc1ccc(CNc2ncnc3c2cnn3-c2ccc(C)cc2C)cc1 was read as FUS yeast rescue inactive, Abeta yeast res inactive, ClpP mod -17% and TDP-43 yeast inh 35µM*.
Screening O=C(Cn1ncc2c1-c1ccccc1OC2)N1CCN(c2ccccc2F)CC1 returned FUS yeast rescue inactive, Abeta yeast res inactive, ClpP mod -1% and TDP-43 yeast inh 23%.
`COc1ccc(-c2c(C)oc3c(CN4CCN(CCO)CC4)c(O)ccc3c2=O)cc1OC` gave FUS yeast rescue inactive, Abeta yeast res inactive, aSyn yeast inh 0%, MmCpn inh 1%, ClpP mod 22µM* and TDP-43 yeast inh -12%.
Screening CCc1nnc2n1N=C(c1ccc(Cl)cc1)CS2 returned FUS yeast rescue inactive, Abeta yeast res inactive, aSyn yeast inh -3%, MmCpn inh 0%, ClpP mod -3% and TDP-43 yeast inh inconclusive.
For Cc1ccc(NC(=O)Cn2c(=O)n(CCCCC(=O)NCCc3ccc(Cl)cc3)c(=O)c3ccccc32)cc1 the results were FUS yeast rescue inactive, Abeta yeast res inactive, ClpP mod -2% and TDP-43 yeast inh 14%.
Screening CCOC(=O)c1ccc2[nH]c(C)c(CCC(C)=O)c(=O)c2c1 returned FUS yeast rescue inactive, Abeta yeast res inactive, aSyn yeast inh 0%, MmCpn inh -7%, ClpP mod inconclusive and TDP-43 yeast inh -11%.
For Cc1cccc(NC(=O)CSc2nc(=O)n(Cc3ccncc3)c3c2CCC3)c1C the results were FUS yeast rescue inactive, Abeta yeast res inactive, ClpP mod -12% and TDP-43 yeast inh 14%.
For CN(Cc1ccccc1)C(=S)NC(=O)c1cccs1 the results were FUS yeast rescue inactive, Abeta yeast res 13µM*, aSyn yeast inh 5%, MmCpn inh -2%, ClpP mod 0% and TDP-43 yeast inh inconclusive.
Screening Cc1noc(/C=C/c2nn(C)cc2Cl)c1[N+](=O)[O-] returned FUS yeast rescue inactive, Abeta yeast res inactive, aSyn yeast inh 7%, MmCpn inh inconclusive, ClpP mod 0% and TDP-43 yeast inh 13µM*.
For COc1ccc(NC(=O)c2ccc3c(c2)c(C)c(C)n3Cc2ccc(F)cc2)cc1 the results were FUS yeast rescue inactive, Abeta yeast res inactive, ClpP mod inconclusive and TDP-43 yeast inh 2%.
Screening CC(C)CCOc1ccc(CC(=O)NO)cc1 returned aSyn yeast inh inconclusive and ClpP mod 1%.
For COC(=O)Cc1c(C)nc2nc(-c3ccc(Cl)cc3)[nH]n2c1=O the results were FUS yeast rescue inactive, Abeta yeast res inactive, aSyn yeast inh -10%, MmCpn inh -1%, ClpP mod -24% and TDP-43 yeast inh -10%.
For Cn1c(COc2ccccc2)nnc1SCC(=O)Nc1ccc(S(=O)(=O)Nc2nccs2)cc1 the results were FUS yeast rescue inactive.
For CCc1ccc(NC(=O)CSc2nccn2-c2cccc(C)c2C)cc1 the results were FUS yeast rescue inactive, Abeta yeast res inactive, aSyn yeast inh inconclusive, ClpP mod -1% and TDP-43 yeast inh 32µM*.
`COc1ccc(CCNC(=O)CSc2nc3ccccc3nc2Cc2ccc(Cl)cc2)cc1OC` gave FUS yeast rescue inactive, Abeta yeast res inactive, ClpP mod -3% and TDP-43 yeast inh -7%.
`COc1ccc(CCNC(=O)CCc2c(C)nc3c4cccnc4nn3c2C)cc1OC` gave FUS yeast rescue inactive, Abeta yeast res inactive, ClpP mod inconclusive and TDP-43 yeast inh 14%.
